Results filed as inconclusive are left out. Active and inactive are the calls of the source. Rule for the calls, unless noted: active = hit-call score of the fitted dose curve at least 0.9, where 1 is the maximum; inconclusive = response in the unintended direction; inactive = score below 0.9.
How the values were obtained:
[1] = TOX21_p53_BLA_p2_viability: Viability Assessment in the Tox21 HCT-116 p53 Agonism Beta-lactamase Assay, Phase 2 (AID 2283591);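 note: actives lower the ATP signal meaning cytotoxicity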
Method in brief: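 HCT116 p53-bla cells, 4000/well, dosed after 5 h plating (217-fold dilution of DMSO stocks) and incubated 16 h at 37C. Viability taken as cellular ATP by CellTiter-Glo luminescence after 30 min RT; signal loss marks cytotoxicity.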

[2] = target: Cellular tumor antigen p53 (Homo sapiens) (UniProt P04637); assay: TOX21_p53_BLA_p2_ratio: Tox21 HCT-116 p53 Agonism Beta-lactamase Assay, Ratio, Phase 2 (AID 2283592)
Method in brief: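 Readout: blue/green (460/530 nm) FRET emission ratio after 2 h CCF4-AM loading at room temperature, excitation 405 nm. HCT116 p53 bla cells, 16 h compound exposure at 37C, 5% CO2; agonist direction fitted against DMSO baseline.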

[3] = TOX21_p53_BLA_p3_viability: Viability Assessment in the Tox21 HCT-116 p53 Agonism Beta-lactamase Assay, Phase 3 (AID 2283593);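 note: cells exposed to compound for 16 h before reading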
Method in brief: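 HCT116 cells, 4000/well, dosed 5 h after plating by pin transfer (217-fold dilution from DMSO stock) and incubated 16 h at 37C, 5% CO2. Viability read as ATP luminescence with CellTiter-Glo after 30 min at room temperature.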

[4] = target: Cellular tumor antigen p53 (Homo sapiens) (UniProt P04637); assay: TOX21_p53_BLA_p3_ratio: Tox21 HCT-116 p53 Agonism Beta-lactamase Assay, Ratio, Phase 3 (AID 2283596)
Method in brief: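 Cells were seeded at 4000/well, rested 5 h at 37C, then dosed with DMSO compound solutions (217-fold dilution) for 16 h. CCF4-AM substrate was loaded for 2 h at room temperature, and the 460/530 nm emission ratio was fitted for gain of signal versus DMSO.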

[5] = TOX21_p53_BLA_p4_viability: Viability Assessment in the Tox21 HCT-116 p53 Agonism Beta-lactamase Assay, Phase 4 (AID 2283597);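 note: hits lower the luminescence signal meaning cytotoxicity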
Method in brief: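 ATP content by CellTiter-Glo luminescence, 30 min RT, read after the beta-lactamase ratio step. Cells: HCT116, 4000/well, compound added after 5 h, exposure 16 h at 37C. Signal loss = reduced viability.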

[6] = target: Cellular tumor antigen p53 (Homo sapiens) (UniProt P04637); assay: TOX21_p53_BLA_p5_ratio: Tox21 HCT-116 p53 Agonism Beta-lactamase Assay, Ratio, Phase 5 (AID 2283599)
Method in brief: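 HCT-116 p53-bla cells (4000/well) plated 5 h, dosed with compound (217-fold DMSO dilution) for 16 h at 37 C; CCF4-AM substrate 2 h at room temperature. Activity is the 460/530 nm emission ratio (405 nm excitation), fitted in gain-of-signal direction versus DMSO.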

[7] = TOX21_p53_BLA_p5_viability: Viability Assessment in the Tox21 HCT-116 p53 Agonism Beta-lactamase Assay, Phase 5 (AID 2283600)
Method in brief: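 ATP luminescence (CellTiter-Glo, 30 min, RT) served as the viability read-out, with loss of signal indicating cytotoxicity. Compounds in DMSO were pinned at a 217-fold dilution onto 4000 cells/well and incubated 16 h, 37C.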

[8] = target: Cellular tumor antigen p53 (Homo sapiens) (UniProt P04637); assay: TOX21_p53_BLA_p4_ratio: Tox21 HCT-116 p53 Agonism Beta-lactamase Assay, Ratio, Phase 4 (AID 2283601)
Method in brief: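 HCT-116 p53 beta-lactamase reporter cells (4000/well) preincubated 5 h, then compound (217-fold dilution of DMSO stock) for 16 h at 37C. CCF4-AM substrate added 2 h at room temperature; 460/530 nm emission ratio fitted upward versus DMSO.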

[9] = target: PGR (gene 5241) (UniProt P06401); assay: TOX21_PR_BLA_Followup_Antagonist_ratio: Tox21 HEK293 Progesterone Receptor (PR) Antagonism Beta-lactamase Follow-Up Assay, Ratio (AID 2283934)
Method in brief: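 Read-out: blue/green beta-lactamase FRET ratio (cleaved ch2 over uncleaved ch1), fitted relative to DMSO baseline. Cells: PR-UAS-bla HEK293T, GAL4-UAS reporter, stimulated with 1 nM R5020 final; 16 hr compound exposure, 37C.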

[10] = TOX21_PR_BLA_Followup_Agonist_viability: Viability Assessment in the Tox21 HEK293 Progesterone Receptor (PR) Agonism Beta-lactamase Follow-Up Assay (AID 2283935);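 note: signal loss means lower viability so actives are cytotoxic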
Method in brief: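 Luminescent ATP quantitation (CellTiter-Glo, 30 min, room temperature) in the same wells as the beta-lactamase read, on PR-UAS-bla HEK293T cells exposed to compound for 16 hr at 37C in 2% charcoal-stripped serum.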

[11] = TOX21_PR_BLA_Followup_Antagonist_viability: Viability Assessment in the Tox21 HEK293 Progesterone Receptor (PR) Antagonism Beta-lactamase Follow-Up Assay (AID 2283936);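 note: cells exposed to compound with R5020 agonist for 16 h; hits lower the luminescence signal meaning cytotoxicity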
Method in brief: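 PR-UAS-bla HEK293T cells in medium with 2% charcoal-stripped FBS were treated with compounds plus R5020 for 16 hr at 37C. After the beta-lactamase read, CellTiter-Glo was added to the same wells and luminescence read after 30 min at room temperature.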

[12] = target: PGR (gene 5241) (UniProt P06401); assay: TOX21_PR_LUC_Followup_Agonist: Tox21 HEK293 Progesterone Receptor (PR) Agonism Luciferase Follow-Up Assay (AID 2283937; active = hit-call score of the fitted dose curve at least 0.9, where 1 is the maximum; inactive = score below 0.9)
Method in brief: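 Luminescence read-out (ONE-Glo, 30 min at room temperature) of PR-driven luciferase in HEK293-PR-A-luc cells after 16 h compound exposure at 37C; gain of signal fitted relative to DMSO baseline.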

[13] = target: PGR (gene 5241) (UniProt P06401); assay: TOX21_PR_LUC_Followup_Antagonist: Tox21 HEK293 Progesterone Receptor (PR) Antagonism Luciferase Follow-Up Assay (AID 2283938);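 note: curve fitted upward as signal gain over DMSO baseline despite antagonist label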
Method in brief: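 Luminescence from ONE-Glo reagent, measured after 30 min at room temperature, served as readout. Cells (HEK293 carrying PR-A-luc) had been treated 16 h at 37C with DMSO-dissolved compounds. Activity was fitted against DMSO controls.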

[14] = TOX21_PR_LUC_Followup_Agonist_viability: Viability Assessment in the Tox21 HEK293 Progesterone Receptor (PR) Agonism Luciferase Follow-Up Assay (AID 2283941);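 note: loss of signal means cytotoxicity so actives lower viability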
Method in brief: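 Cytotoxicity counter-screen: ATP content by CellTiter-Glo luminescence, loss of signal = reduced viability. HEK293-PR-A-luc, 3,000 cells/well, compound exposure 16 h, 37C.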

[15] = CCTE_Deisenroth_H295R-HTRF_384WELL_ESTRADIOL: CCTE's H295R-HTRF Assay Evaluation of Estradiol Concentration, Deisenroth Lab (AID 2284361; active = hit-call score of the fitted dose curve at least 0.9, where 1 is the maximum; inactive = score below 0.9); conditions: actives raise or lower the signal
Method in brief: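 Estradiol secreted into medium by H295R adrenocortical cells, quantified by HTRF after 48 h dosing over a nine-point 0.001 - 100 uM final range; gain or loss versus DMSO. Parallel ATP-luminescence viability readout; n=5 experiments.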

[16] = CCTE_Deisenroth_H295R-HTRF_384WELL_TESTOSTERONE: CCTE's H295R-HTRF Assay Evaluation of Testosterone Concentration, Deisenroth Lab (AID 2284373; active = hit-call score of the fitted dose curve at least 0.9, where 1 is the maximum; inactive = score below 0.9); conditions: actives raise or lower the signal
Method in brief: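 Testosterone secreted into medium was quantified by direct HTRF immunoassay after a 48 h treatment of H295R adrenocortical cells (nine concentrations, 0.001–100 uM final). Gain or loss fitted relative to DMSO; CellTiter-Glo viability read on same plates.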

[17] = CCTE_Deisenroth_H295R-HTRF_384WELL_CTOX: Cytotoxicity Assessment in CCTE's H295R-HTRF Assay, Deisenroth Lab (AID 2284380)
Method in brief: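 Luminescent ATP viability readout (CellTiter-Glo 2.0), multiplexed on plates used for hormone sampling, after 48 h chemical exposure. Human H295R cells; final concentrations 0.001–100 uM in nine steps, technical triplicates, five experiments; DMSO baseline.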

Measured: AC50

PGR (gene 5241), sequence (P06401 whole entry, looked up, the tested form may be a part): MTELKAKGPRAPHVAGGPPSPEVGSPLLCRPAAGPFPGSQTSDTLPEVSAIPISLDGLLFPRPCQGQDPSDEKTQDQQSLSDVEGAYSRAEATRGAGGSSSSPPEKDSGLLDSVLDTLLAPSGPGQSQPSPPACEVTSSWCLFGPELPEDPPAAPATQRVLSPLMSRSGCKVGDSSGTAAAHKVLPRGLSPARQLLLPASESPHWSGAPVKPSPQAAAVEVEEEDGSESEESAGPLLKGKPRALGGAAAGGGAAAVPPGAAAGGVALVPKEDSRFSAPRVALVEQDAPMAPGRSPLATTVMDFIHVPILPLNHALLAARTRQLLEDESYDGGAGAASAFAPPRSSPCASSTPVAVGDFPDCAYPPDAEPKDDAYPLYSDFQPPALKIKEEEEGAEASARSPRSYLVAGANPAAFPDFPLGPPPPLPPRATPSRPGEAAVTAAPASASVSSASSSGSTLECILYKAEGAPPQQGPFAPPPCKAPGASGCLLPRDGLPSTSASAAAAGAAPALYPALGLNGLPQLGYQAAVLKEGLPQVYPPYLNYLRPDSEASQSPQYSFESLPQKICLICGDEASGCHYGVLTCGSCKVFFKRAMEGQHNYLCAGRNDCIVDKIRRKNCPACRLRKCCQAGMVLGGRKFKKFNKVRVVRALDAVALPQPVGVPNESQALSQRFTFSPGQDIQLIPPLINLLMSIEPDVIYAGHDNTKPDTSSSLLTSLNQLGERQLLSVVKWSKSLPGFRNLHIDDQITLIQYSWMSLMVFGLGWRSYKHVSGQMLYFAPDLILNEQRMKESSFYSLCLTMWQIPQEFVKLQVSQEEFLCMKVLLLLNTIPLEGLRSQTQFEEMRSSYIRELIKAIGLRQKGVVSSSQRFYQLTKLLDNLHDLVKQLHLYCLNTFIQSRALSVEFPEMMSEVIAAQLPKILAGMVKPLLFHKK
Cellular tumor antigen p53 (Homo sapiens), sequence (P04637 whole entry, looked up): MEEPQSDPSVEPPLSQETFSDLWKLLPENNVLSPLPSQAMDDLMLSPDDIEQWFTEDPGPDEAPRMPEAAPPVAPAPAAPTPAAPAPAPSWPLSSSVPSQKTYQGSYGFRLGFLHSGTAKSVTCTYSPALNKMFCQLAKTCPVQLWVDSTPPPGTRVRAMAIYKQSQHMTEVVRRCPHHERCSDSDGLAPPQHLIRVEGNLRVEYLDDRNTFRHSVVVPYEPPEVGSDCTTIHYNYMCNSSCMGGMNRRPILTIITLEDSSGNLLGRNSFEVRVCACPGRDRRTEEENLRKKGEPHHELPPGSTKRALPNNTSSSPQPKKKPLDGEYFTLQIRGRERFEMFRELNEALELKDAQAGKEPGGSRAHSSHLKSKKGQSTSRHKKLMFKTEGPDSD

C[C@]12Cc3nonc3C[C@@H]1CC[C@@H]1[C@@H]2CC[C@@]2(C)[C@H]1CC[C@]2(C)O
active: [3] 25.7 µM | [5] 23 µM | [10] 35.1 µM | [12] 0.862 µM
not listed: [15] | [16] | [17]
inactive: all other assays above

Nc1c(Br)cc([N+](=O)[O-])cc1[N+](=O)[O-]
inactive: [1] | [2] | [3] | [4] | [5] | [7]

C[C@@H]1CC[C@@]2(OC1)O[C@H]1[C@@H](O)[C@H]3[C@@H]4CC[C@H]5C[C@@H](O[C@@H]6O[C@H](CO)[C@H](O[C@@H]7O[C@H](CO)[C@@H](O)[C@H](O[C@@H]8OC[C@@H](O)[C@H](O)[C@H]8O)[C@H]7O[C@@H]7O[C@H](CO)[C@@H](O)[C@H](O[C@@H]8O[C@H](CO)[C@@H](O)[C@H](O)[C@H]8O)[C@H]7O)[C@H](O)[C@H]6O)[C@H](O)C[C@]5(C)[C@H]4CC[C@]3(C)[C@H]1[C@@H]2C
active: [1] 19 µM | [2] 39.1 µM | [3] 48.5 µM | [4] 81.5 µM | [5] 18.7 µM | [6] 69.7 µM | [7] 33.3 µM | [8] 76.9 µM | [15] 88.2 µM | [16] 2.93 µM | [17] 6.26 µM
